Cycloheximide cs = counter-screen hit for Shiga toxin inhibitors, cycloheximide; actives 12% (n = 300,000); max response, %; cell reporter, cycloheximide protein synthesis inhibition counterscreen; in the data active = max response mostly above about 13%, no sharp cut-off; inactive = mostly below about 14%; also: read at 38.3 µM for the half of the compounds with a filed dose; 0% is about no effect
Shiga toxin inh = Shiga toxin inhibition | Vero cells, Shiga toxin protein synthesis inhibition reporter | inhibition, % at 38.7 µM | actives 9.2% (n = 290,000) | AID 2315; in the data active = inhibition mostly above about 28%, no sharp cut-off; inactive = mostly below about 43%; also: 0% is about no effect
AmpC detergent = inhibitors of E. coli AmpC beta-lactamase with detergent | P00811 | AmpC hydrolysis of nitrocefin, absorbance 480 nm, 0.01% Triton | Potency, µM (doses to about 114 µM), inactives show top-dose activity change, negative = inhibition, usual class: inhibitors | actives 0.041% (n = 370,000);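 also: potency is read from the fitted curve at half-maximal effect; 0% = no-compound wells and -100% = no-enzyme wells; nearly all actives have a fitted effect of over 25% in size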
Target sequence (P00811 whole entry, looked up): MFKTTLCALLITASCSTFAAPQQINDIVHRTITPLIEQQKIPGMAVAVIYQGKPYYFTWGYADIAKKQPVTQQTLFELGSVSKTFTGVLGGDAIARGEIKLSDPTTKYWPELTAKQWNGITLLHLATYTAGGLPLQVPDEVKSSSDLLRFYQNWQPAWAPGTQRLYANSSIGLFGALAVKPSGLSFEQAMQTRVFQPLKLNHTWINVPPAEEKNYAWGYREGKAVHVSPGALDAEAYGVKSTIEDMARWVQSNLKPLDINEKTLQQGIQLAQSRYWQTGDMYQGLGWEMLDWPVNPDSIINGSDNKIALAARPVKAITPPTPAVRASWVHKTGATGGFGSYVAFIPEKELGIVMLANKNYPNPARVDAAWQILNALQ
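20 mM phosphate pH 7.0 + 0.01% (detergent screen) or 0.0001% Triton X-100; 5.3 nM AmpC reagent; cpd preinc 15 min RT; nitrocefin (800 uM stock) to start; A480 q20 s × 4 min; Activity was normalised to no-enzyme and no-compound control wells.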
AmpC no deterg = AmpC beta-lactamase inhibition without detergent; P00811; AmpC nitrocefin hydrolysis, absorbance 480 nm, 0.0001% Triton; Potency, µM (doses to about 57.1 µM), for the others: at the top dose activity change, negative = inhibition, usual class: inhibitors; actives 0.52% (n = 330,000);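 also: potency is read from the fitted curve at half-maximal effect; plate controls were no compound for no effect and no enzyme for full effect; nearly all actives have a fitted effect of over 20% in size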
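AmpC (5.3 nM in the dispensed reagent) in 20 mM phosphate pH 7.0 with 0.01% (detergent screen) or 0.0001% Triton X-100 was preincubated with compounds for 15 min at room temperature. Nitrocefin was then added from an 800 uM solution, and hydrolysis was followed at 480 nm.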
NS1 inh = influenza NS1 inhibition | Potency, µM (doses to about 46.1 µM), without a hit: at the top dose activity, positive = more growth | actives 0.4% (n = 270,000) | AID 2326; calls by dose curve; also: potency is read from the fitted curve at half-maximal effect; actives are rising curves; nearly all actives have a fitted effect of over 50% in size
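Read-out: OD600 growth recovery of NS1-expressing budding yeast. Cells grown overnight at 30C in -URA glucose medium, washed, resuspended and diluted 1:100 in 2% galactose assay medium, pH 6.0. Same strain lacking NS1 served as positive control.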
An asterisk follows results filed as active; [ ] = another dose, or the depositor's remark. The sample as a whole holds a higher share of hits than the screen did. Unless noted, calls follow the shape of the dose curve; as a rule, active = well fitted curve in the direction sought with a large enough effect; inconclusive = small, poorly fitted or top-dose-only effect, or another doubt; inactive = no such curve, though single readings can be large; an effect the other way counts as inactive or inconclusive.

For COc1ccc(OCc2nnc(SCC(=O)NC3CCCCC3)o2)cc1 the results were Cycloheximide cs 9.7, Shiga toxin inh 29.7*, AmpC detergent inconclusive, AmpC no deterg 1.3% and NS1 inh -27.3%.
Screening O=C(CSC1=N/C(=C/c2ccco2)C(=O)N1c1ccc(OC(F)F)cc1)NC1CCS(=O)(=O)C1 (configuration not stated) returned Cycloheximide cs 17.1, Shiga toxin inh 24.0*, AmpC detergent -10.4% and AmpC no deterg -11.9%[11.4 µM].
`CCCN1C(=O)c2ccccc2NC1c1ccc(OC)c(CSc2ccccn2)c1` (configuration not stated) gave Cycloheximide cs 0.9, Shiga toxin inh -9.8, AmpC detergent -11.9%, AmpC no deterg -39.1% and NS1 inh 6.6%.
For Cc1cc(N2CCOCC2)n2nc(-c3cccc(F)c3)cc2n1 the results were Cycloheximide cs -2.0, Shiga toxin inh 1.4, AmpC detergent -2.3%, AmpC no deterg -19.3% and NS1 inh -3.1%.
COCC(=O)N(C)C1(c2nnnn2CCOC(=O)Nc2cccc3ccccc23)CCCC1 was read as Cycloheximide cs 1.6, Shiga toxin inh 1.9, AmpC detergent inconclusive, AmpC no deterg 5.6% and NS1 inh 0.0%.
Screening COc1ccc(/C=C/C(=O)N[C@@H](C)C(=O)O)cc1 returned Cycloheximide cs -4.9, Shiga toxin inh 5.9, AmpC detergent -12.2%, AmpC no deterg -7.1% and NS1 inh 16.1%.
O=C(CCN1CCCC1=O)NC1CCCc2c1cnn2-c1ccccc1F (configuration not stated) was read as Cycloheximide cs -4.8, Shiga toxin inh -8.7, AmpC detergent -13.4%, AmpC no deterg -24.1% and NS1 inh 5.0%.
For COc1ccc(N2CCN(C(=O)CCn3c(=O)[nH]c4cc(OC)c(OC)cc4c3=O)CC2)cc1 the results were AmpC detergent 5.1%.
Screening CC[C@H](C)[C@H](NC(=O)[C@H](CCCNC(=N)N)NC(=O)[C@@H]1CCCN1C(=O)[C@H](Cc1ccccc1)NC(=O)[C@H](Cc1cnc[nH]1)NC(=O)[C@H](CCCNC(=N)N)NC(=O)[C@@H](NC(=O)[C@H](C)NC(=O)[C@H](CCC(=O)O)NC(=O)[C@H](CC(N)=O)NC(=O)[C@@H](N)CCCCN)C(C)C)C(=O)N[C@@H](Cc1c[nH]c2ccccc12)C(=O)N[C@@H](CC(C)C)C(=O)O returned Cycloheximide cs -4.5 and Shiga toxin inh -5.6.
`COc1ccc(C2=NN(CC(=O)NCCc3ccccc3)C(=O)CC2)cc1` gave AmpC detergent 1.6%.
`Cc1cc(/C=N/n2c(COc3ccccc3C)nc3ccccc3c2=O)c(O)c([N+](=O)[O-])c1` gave Cycloheximide cs 62.4*, Shiga toxin inh 57.2*, AmpC detergent 6.7%, AmpC no deterg -18.2% and NS1 inh inconclusive.
`O=C(Nc1ccc(NC(=O)c2cccs2)c(Cl)c1)c1cccs1` gave Cycloheximide cs 43.1*, Shiga toxin inh 49.6*, AmpC detergent -3.0%, AmpC no deterg -56.8% and NS1 inh -10.8%.
Screening Cc1cccc(C(=O)Nc2nnc(S(=O)(=O)N3CCOCC3)s2)c1 returned Cycloheximide cs 8.7, Shiga toxin inh 22.8, AmpC detergent 6.1%, AmpC no deterg -0.3% and NS1 inh 1.1%.
Screening Cc1cccc(CCNc2nc3ccc(C)cc3n3cnnc23)c1 returned Cycloheximide cs 29.7*, Shiga toxin inh 73.6*, AmpC detergent 0.5%, AmpC no deterg -26.3% and NS1 inh 3.7%.
Screening CN(CC(=O)Nc1cccc(F)c1)C(=O)c1ccccc1Sc1ccccc1C#N returned AmpC detergent -2.1% and AmpC no deterg -25.9%.
Screening O=C(CN1CCC(n2nnc3cc(C(F)(F)F)ccc32)CC1)Nc1ccc2c(c1)OCCO2 returned Cycloheximide cs 46.2*, Shiga toxin inh 90.5, AmpC detergent 4.0%, AmpC no deterg 65.1% and NS1 inh -26.0%.
COCCNC(=O)c1ccc2c3n(nc2c1)-c1ccc(C)cc1CO3 was read as Cycloheximide cs 59.4*, Shiga toxin inh 134.1*, AmpC detergent -1.0%, AmpC no deterg 47.8% and NS1 inh -38.5%.
Cc1cc(=O)oc2cc(OCC(=O)c3ccccc3)ccc12 was read as Cycloheximide cs 17.0*, Shiga toxin inh 20.2, AmpC detergent -13.6%, AmpC no deterg -27.5% and NS1 inh -3.6%.
`O=C(/C=C/c1ccc(O)cc1)c1ccccc1` gave Cycloheximide cs 38.9*, Shiga toxin inh 75.3*, AmpC detergent 1.8%, AmpC no deterg -32.0% and NS1 inh -58.1%.
`O=C(N=C1c2ccccc2CN1c1ccccc1)c1cccc([N+](=O)[O-])c1` gave Cycloheximide cs 18.5*, Shiga toxin inh 34.7, AmpC detergent -1.9%, AmpC no deterg -1.9% and NS1 inh -28.2%.
For CCN1CCN(C(=O)c2ccc3c(c2)N(Cc2c(F)cccc2Cl)C(=O)c2ccccc2S3)CC1 the results were AmpC detergent -3.9%.
`CC1Cc2cc(S(=O)(=O)NCc3ccccc3Cl)ccc2N1C(=O)C1CCC1` (configuration not stated) gave AmpC detergent -4.9%.
For C/C(=N\NC(=S)NCc1ccccc1)c1ccc(Cl)s1 the results were Cycloheximide cs 0.4, Shiga toxin inh 9.0, AmpC detergent 1.1% and AmpC no deterg -37.5%.
Screening CCCCCCn1c(/C=C/c2ccccc2)nc2ccccc21 returned Cycloheximide cs 46.8*, Shiga toxin inh 101.3* and AmpC detergent 10.8%.
Cc1ccc(C(=O)Nc2ccc3ccccc3c2)cc1 was read as Cycloheximide cs -2.8, Shiga toxin inh -5.1, AmpC detergent -1.6%, AmpC no deterg -37.6% and NS1 inh -7.1%.
For NC(=O)COc1cccc2cccnc12 the results were Cycloheximide cs 1.5, Shiga toxin inh -18.5, AmpC detergent 2.4%, AmpC no deterg -18.1% and NS1 inh 4.7%.
`CCCOc1ccc(C(=O)Nc2ccc(NC(=O)c3cccs3)cc2)cc1` gave Cycloheximide cs 13.3, Shiga toxin inh 49.5*, AmpC detergent inconclusive, AmpC no deterg -11.5% and NS1 inh 11.5%.
Screening COc1cc(C(=O)OCC(=O)N2CCNC2=O)cc(Cl)c1OC returned AmpC detergent inconclusive and AmpC no deterg 104.1%.
Cc1ccc(NC(=O)CN(C)S(=O)(=O)c2cccs2)c(Br)c1 was read as Cycloheximide cs 35.9*, Shiga toxin inh 84.5*, AmpC detergent -10.6%, AmpC no deterg -10.7% and NS1 inh -18.4%.
For CC(NC(=O)CSc1ncn[nH]1)c1ccc(Cl)cc1Cl (configuration not stated) the results were Cycloheximide cs -2.8, Shiga toxin inh -8.2, AmpC detergent -7.3%, AmpC no deterg -26.7% and NS1 inh 5.9%.
Screening COc1cccc(CNC(=O)C(C)n2ncn3cccc3c2=O)c1OC (configuration not stated) returned AmpC detergent -11.0%.
For Cc1cc(C(=O)N/N=C/c2ccccn2)n[nH]1 the results were Cycloheximide cs 17.7*, Shiga toxin inh 37.5, AmpC detergent -1.5%, AmpC no deterg -2.8% and NS1 inh 7.3%.
Cc1ccc(Nc2nc(/N=C/N(C)C)n[nH]2)cc1C was read as Cycloheximide cs 51.0*, Shiga toxin inh 85.9*, AmpC detergent inconclusive and AmpC no deterg -17.0%.

Screening data: PubChem BioAssay, National Center for Advancing Translational Sciences (NCATS)
